{"source": "PubChem BioAssay AID1063", "about": "(University of Pittsburgh Molecular Library Screening Center, 2008)", "note": "The whole screen tested about 200,000 compounds, of which about 18,000 (9%) were called active. Shown is part of a subset that was picked to be rich in actives. A number with no mark means an inactive call. Cut-off read from the data, not from the text of the source: active = inhibition above about 50%; inactive = the rest."}
{"test": "Leishmania major promastigote growth inhibition, primary screen (AID 1063);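 note: promastigotes grown with compound for 44 hours at 28 °C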", "settings": "Leishmania major promastigotes, resazurin fluorescence viability; at 10 µM; hits give high values"}
{"smiles": "Cc1cccc(C2c3[nH]c4ccccc4c3CCN2C(=O)c2cc(-c3cccn3C)n[nH]2)n1", "note": "(stereo unspecified)", "inhibition": "70.9% (active)"}
{"smiles": "Cc1ccc(C2=Nc3c(ccc4ccccc34)C(c3ccncc3)=NN2)cc1", "inhibition": "60% (active)"}
{"smiles": "CCN(CC)C(=O)C(=O)c1cn(CC(=O)NCc2ccc3c(c2)OCO3)c2ccccc12", "inhibition": "-5.27%"}
{"smiles": "O=C(c1ccccc1Oc1ccccc1)N1CCN(c2ccc(F)cc2)CC1", "inhibition": "10.2%"}
{"smiles": "CC1CCC(NC(=O)C2c3ccccc3C(=O)N2Cc2ccc3c(c2)OCO3)CC1", "note": "(stereo unspecified)", "inhibition": "14.7%"}
{"smiles": "COc1ccc(Nc2nc(-c3ccccc3)cs2)cc1", "inhibition": "-2.02%"}
{"smiles": "CN1/C(=C\\C(=O)c2cccnc2Cl)C(C)(C)c2ccccc21", "inhibition": "55.5% (active)"}
{"smiles": "CCOC(=O)c1c(-c2cccc(N)c2)cn2ccccc12", "inhibition": "0.87%"}
{"smiles": "Cc1ccsc1C1C(C#N)=C(N)OC2=C1C(=O)CC(C)C2", "note": "(stereo unspecified)", "inhibition": "5.83%"}
{"smiles": "Oc1ccc(N2CCN(C(=S)NCc3ccccc3)CC2)cc1", "inhibition": "53.4% (active)"}
{"smiles": "O=C(NCc1ccccc1)C1CCCN(c2nc3ccsc3c(=O)s2)C1", "note": "(stereo unspecified)", "inhibition": "-5.75%"}
{"smiles": "Oc1ccccc1/C=N/n1c(-c2cccs2)n[nH]c1=S", "inhibition": "-8.08%"}
{"smiles": "CSCCC(NC(=O)c1ccc(=O)n(C)n1)c1nc2ccccc2[nH]1", "note": "(stereo unspecified)", "inhibition": "-5.06%"}
{"smiles": "COC(=O)c1ccc(Oc2nc(Nc3ccc(F)cc3)nc(N3CCCC3)n2)cc1", "inhibition": "2.39%"}
{"smiles": "O=C(Nc1ccc([N+](=O)[O-])cc1)C1CC12CCC2", "note": "(stereo unspecified)", "inhibition": "2.36%"}
{"smiles": "COc1ccccc1OCC(=O)OCn1c(SC)nnc(C)c1=O", "inhibition": "58% (active)"}
{"smiles": "O=C(Nc1cccnc1)c1ccc(Cl)c([N+](=O)[O-])c1", "inhibition": "1.22%"}
{"smiles": "COc1ccc(C2=NN(C(=O)c3cccnc3)C(c3ccccc3)C2)cc1", "note": "(stereo unspecified)", "inhibition": "5.17%"}
{"smiles": "COc1cccc(NC(=O)CN(C)CC(=O)Nc2ccc3c(c2)CCC3)c1", "inhibition": "2.96%"}
{"smiles": "COc1cc(OC)cc(C(=O)OCC(=O)Nc2sccc2C(N)=O)c1", "inhibition": "18.3%"}
{"smiles": "O=C(COc1ccccc1[N+](=O)[O-])NC1CC1", "inhibition": "-4.5%"}
{"smiles": "O=c1c(-c2ccccc2)cnc2n1CCS2", "inhibition": "-5.22%"}
{"smiles": "CN(C)S(=O)(=O)N1CCN(c2ccc([N+](=O)[O-])cc2)CC1", "inhibition": "-7.87%"}
{"smiles": "CC(C)(C)CC(C)(C)NCC(O)COCCOc1ccc(Br)cc1", "note": "(stereo unspecified)", "inhibition": "96.6% (active)"}
{"smiles": "COC(=O)c1cc(Cl)c(NC(=O)c2ccco2)cc1OC", "inhibition": "8.8%"}
{"smiles": "O=[N+]([O-])c1ccc2[nH]c3c(c2c1)CCCC3O", "note": "(stereo unspecified)", "inhibition": "-1.72%"}
